# Sampled rows, rich in hits. Any-hit rate of the full collection: about 9.4%.
# FLuc modulator: inhibits or activates purified firefly luciferase, miR-21 counter-screen. P08659. purified FLuc, Km substrates, luminescence inhibition. Potency, µM (doses to about 57.5 µM), inactives show at the highest dose activity change, negative = inhibition, most hits filed as inhibitors. 360,000 compounds, 6.9% hits;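 note: plate controls were vehicle for no effect and reference inhibitor for full effect; nearly all actives have a fitted effect of over 55% in size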
# Target sequence (P08659 whole entry, looked up): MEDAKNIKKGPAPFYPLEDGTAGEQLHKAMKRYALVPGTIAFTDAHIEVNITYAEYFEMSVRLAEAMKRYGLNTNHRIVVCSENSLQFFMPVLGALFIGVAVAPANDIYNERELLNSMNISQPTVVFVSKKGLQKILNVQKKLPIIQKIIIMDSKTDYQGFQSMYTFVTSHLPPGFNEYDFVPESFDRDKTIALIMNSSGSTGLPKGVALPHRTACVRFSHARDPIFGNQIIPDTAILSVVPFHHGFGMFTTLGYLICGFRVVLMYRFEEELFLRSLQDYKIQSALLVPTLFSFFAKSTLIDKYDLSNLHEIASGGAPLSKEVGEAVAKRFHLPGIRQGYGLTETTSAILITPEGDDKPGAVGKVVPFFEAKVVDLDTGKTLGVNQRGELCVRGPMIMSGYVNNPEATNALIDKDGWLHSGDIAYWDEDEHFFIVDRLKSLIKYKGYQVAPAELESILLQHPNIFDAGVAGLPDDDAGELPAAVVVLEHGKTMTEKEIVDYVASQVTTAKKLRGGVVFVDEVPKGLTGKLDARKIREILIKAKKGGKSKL
#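 Purified P. pyralis luciferase, 10 nM final, with Km-level 10 uM D-luciferin and 10 uM ATP in 50 mM Tris acetate pH 7.5, 10 mM Mg acetate, 0.01% Tween-20, 0.05% BSA; 6-point qHTS titration about 60 µM downward; luminescence read.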
# SMN2 splice up: SMN2 splice variant enhancement | AID 1458 | 210,000 compounds, 2.8% hits | Potency, µM (doses to about 46.1 µM), for the others: at the highest dose activity change, positive = activation, usual class: activators | HEK293 SMN2-luciferase splicing reporter, luminescence, 30-36 h; note: % of control where 0% means no effect; nearly all actives have a fitted effect of over 55% in size
#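 HEK293 cells carry an SMN2 […]–luciferase reporter in which exon 7 inclusion puts luciferase in frame. Cells were plated 10-12 h before compound addition, then incubated 30-36 h at 37C. ONE-Glo luminescence was read; sodium butyrate at 4.5 mM final served as control.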
# NPC1 prom act: activates the NPC1 promoter | Huh7 NPC1 promoter luciferase reporter, 24 h | Potency, µM (titrated, usually from 9.22 µM), inactives show top-dose activation, usual class: activators | 320,000 compounds, 2.4% hits; note: % of control where 0% means no effect; nearly all actives have a fitted effect of over 60% in size
#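 Luminescence from an NPC1 promoter-driven luciferase reporter in stably transfected Huh7 cells was measured after 24 h compound treatment at 37 °C, followed by 10 min ambient incubation with luciferase detection reagent.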
# ELG1 DNA repair: ELG1-dependent DNA repair inhibition; HEK293T ELG1-luciferase reporter, luminescence, 16 h; DNA damage induced by 5-fluorouridine; Potency, µM (series often up to 46.1 µM), inactives show at the top dose activity change, negative = inhibition, actives largely listed as inhibitors; 330,000 compounds, 2.3% hits; AID 504467; note: % is set by controls: 0 for no effect and ±100 for the full control effect; nearly all actives have a fitted effect of over 55% in size
#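 Step one: seed 2,000 cells per well. Step two: pin-transfer compound or DMSO alongside 5-fluorouridine. Step three: incubate 16 hr, 37 °C, 5% CO2. Step four: add ONE-Glo, wait 30 min, read luminescence.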
# ELG1 genotoxic: genotoxicity induction in ELG1-luciferase HEK293T cells; HEK293T ELG1-luciferase reporter, luminescence, 16 h; Potency, µM (top dose mostly 46 µM), without a hit: top-dose activity change, positive = activation, hits mostly activators; 330,000 compounds, 1.3% hits; AID 504466; note: % of control where 0% means no effect; nearly all actives have a fitted effect of over 60% in size
#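 Genotoxicity was scored as increased ELG1-luciferase reporter signal, measured by ONE-Glo luminescence (30 min, room temperature). Compound or vehicle exposure of the HEK293T reporter cells lasted 16 hr at 37°C.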
# Rab9 promoter act: activators of Rab9 promoter | Huh7 Rab9 promoter-luciferase reporter, luminescence, 24 h | Potency, µM (titrated, usually from 9.22 µM), for inactives: top-dose activation, negative = inhibition, actives largely listed as activators | 320,000 compounds, 2.8% hits | AID 485297; note: % of control where 0% means no effect; nearly all actives have a fitted effect of over 60% in size
#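 Using Huh7 cells stably transfected with Rab9 promoter–luciferase, compounds were incubated 24 h at 37 °C, 5% CO2; luciferase luminescence was read 10 min after reagent addition.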
# * = called active by the depositor; ? = inconclusive; . = not tested or not shown; [ ] = another dose, or the depositor's remark. Calls come from the whole dose curve; as a rule, active = well fitted curve in the direction sought with a large enough effect; inconclusive = small, poorly fitted or top-dose-only effect, or another doubt; inactive = no such curve, though single readings can be large; an effect the other way counts as inactive or inconclusive. Potency is the fitted concentration of half-maximal effect.
SMILES,FLuc modulator,SMN2 splice up,NPC1 prom act,ELG1 DNA repair,ELG1 genotoxic,Rab9 promoter act
COc1ccc(/C=C/c2nc(-c3ccccc3O)n[nH]2)cc1OC,12µM*,?,?,?,?,?
CCCC/C=C/C(NC(=O)c1ccco1)c1ccccc1 (configuration not stated),.,-26%,.,.,.,.
CCC(CC)C(=O)N(CCc1ccc(OC)cc1)Cc1nc2ccccc2c(=O)[nH]1,-1%,-18%,5%,23µM*,-16%,0%
COc1ccc(Nc2cc(C(=O)NC3CCCC3)c3ccccc3n2)c(OC)c1,?,-24%,-6%,-3%,-1%,3%
O=C1/C(=C/c2ccc(O)cc2)SC(=S)N1Cc1cccnc1,-5%,-4%,2%,28%,8%,0%
COC(OC)c1ccnc(-c2ccc(OC(=O)c3cccs3)cc2)n1,21µM*,18%,2%,?,0%,13%
COc1ccc(C(=O)Nc2ccc(OCc3cc(=O)n4ccccc4n3)cc2)cc1,-7%,.,.,.,.,.
COC(=O)c1sc(-c2ccccc2)cc1NC(=O)C1CC1,?,-11%,5%,?,-9%,3%
CCC(=O)N1c2ccccc2CC1C(=O)NCCN1CCN(c2cc(Cl)ccc2C)CC1 (configuration not stated),-8%,.,.,.,.,.
CCCCCc1ccc(-c2ccc(=O)[nH]n2)cc1,19µM*,-9%,9%,?,19%,3%
COC(=O)C(Cc1ccc(O)cc1)NC(=O)c1ccccc1 (configuration not stated),19µM*,29%,-5%,12%,0%,-3%
COc1cc(OC)c(N(C)C(=O)c2nn(C)c3c2CSc2ccccc2-3)cc1Cl,-1%,.,.,.,.,.
CCOc1ccccc1C(=O)Nc1cccc(-c2ccc(N3CCOCC3)nn2)c1,1.5µM*,.,?,?,?,4.5µM*
COc1cc(OC)c(NC(=O)COc2ccccc2-c2nnc(-c3ccccc3)o2)cc1Cl,0%,.,.,.,.,.
COc1ccc(Cl)cc1NC(=O)N1CCC(CN2CCc3ccccc3C2)CC1,-6%,.,.,.,.,.
O=C(N/C(C(=O)N1CCOCC1)=C(\Sc1ncccn1)c1ccccc1)c1ccccc1,0%,-1%,-3%,23µM*,-10%,2%
COc1ccccc1C(=O)NC(=S)N1CCCc2ccccc21,21µM*,-87%,-17%,?,10%,8%
COc1ccccc1NC(=O)c1cc2ccccc2o/c1=N\O,?,-8%,29%,?,16%,4µM*
CCOC(=O)c1nn(-c2ccc(Br)cc2)cc1C(=O)c1cccc2ccccc12,6.7µM*,?,20%,?,17%,?
c1ccc(-c2ccc(-c3ccccn3)s2)nc1,1.5µM*,.,?,?,?,4µM*
O=C(O)c1cccc(CSc2nnc(-c3ccc(Cl)cc3)o2)c1,19µM*,.,-1%,28%,17%,-1%
CCOc1ccc(-c2cc3c(=O)n(CC(=O)Nc4c(C)cccc4C)ccn3n2)cc1,-3%,.,.,.,.,.
COc1cc(-c2nnc(SCc3ccccc3Cl)o2)cc(OC)c1OC,4%,-6%,-7%,?,?,-8%
COc1ccccc1CN1CCCC2(CCN(C(C)=O)CC2)C1,.,-9%,.,.,.,.
Cc1ccc(Nc2nc(N3CCOCC3)nc(N3CCOCC3)n2)cc1C,4%,.,-5%,?,-1%,-6%
SMILES,FLuc modulator,SMN2 splice up,NPC1 prom act,ELG1 DNA repair,ELG1 genotoxic,Rab9 promoter act
Cc1ccccc1Nc1cc(C(=O)NCc2ccco2)c2ccccc2n1,15µM*,-9%,-6%,?,-7%,-4%
O=C(/C=C/c1ccco1)Nc1cccc2cccnc12,15µM*,?,26%,?,?,26%
COc1ccc(NC(=O)C2=Cc3ccccc3OC2)cc1,1.5µM*,7.9µM*,0.4µM*,?,0.52µM*,0.56µM*
COC(=O)c1cc(-c2ccc(OC)cc2)on1,8.5µM*,.,-1%,-13%,1%,-7%
CC(=O)c1cccc(NC(=O)COc2ccccc2)c1,?,-6%,12%,?,?,-6%
O=C(NCCc1ccc(Cl)cc1)c1ccc2c(c1)OCO2,12µM*,.,1.8µM*,?,?,1.8µM*
C=CCn1c(C)cc(-c2csc(NC(=O)C3=COCCO3)n2)c1C,9.5µM*,.,2.2µM*,?,?,1.6µM*
COc1ccccc1/C=C/C=N/n1c(-c2cc(-c3ccccc3)n[nH]2)n[nH]c1=S,5.4µM*,.,-3%,15%,4%,13%
COCCCN(C(=O)c1ccccc1)c1nc(-c2ccc(OC)cc2)cs1,-8%,.,2%,?,-5%,5%
O=C(C1CCCN(S(=O)(=O)c2cccc3nonc23)C1)N1CCN(c2cccc(Cl)c2)CC1 (configuration not stated),-1%,2%,1%,?,-19%,1%
Fc1ccccc1CSc1ccc(-c2ccco2)nn1,6µM*,18µM*,2.2µM*,?,?,1.6µM*
COc1ccccc1N(CC(=O)Nc1ccc(Cc2ccncc2)cc1)S(=O)(=O)c1ccccc1,0%,.,-3%,18µM*,-34%,4%
Cc1ccn2c(NCc3ccccc3)c(-c3cccs3)nc2c1,15µM*,?,?,?,9%,3.2µM*
COc1ccccc1OCC(=O)NCCSCc1ccccc1Cl,-15%,19%,3%,17%,2%,0%
O=C(Nc1ccc(N2CCN(C(=O)c3ccccc3)CC2)cc1)c1ccc(Br)o1,1%,-14%,8%,?,-25%,0%
COC(=O)c1cc(-c2ccc(Br)cc2)on1,8.5µM*,-2%,-1%,3%,1%,1%
O[C@@H](c1cc(-c2ccccc2)nc2c1ccc1ccccc12)C1CCCCN1 (some centres not stated),.,-5%[9.22 µM],.,.,.,.
CN(/N=C/c1c[nH]c2ccccc12)c1cnn(-c2ccc(F)c(Cl)c2)c(=O)c1Cl,13µM*,8%,-1%,-7%,3%,11%
O=C(Nc1nc2ccccc2c(=O)s1)c1ccco1,15µM*,.,-2%,2%,0%,-13%
Nc1nnc(CC(=O)N/N=C/c2ccc(-c3ccc(F)cc3)o2)s1,?,.,1%,0%,1%,-6%
CS(=O)(=O)c1ccc(C(=O)Nc2cc(S(C)(=O)=O)ccc2Cl)cc1,0%,.,3%,?,2%,-1%
CC1CC(C)CN(CCCNC(=O)c2ccc3nc(N4CCCCC4)sc3c2)C1 (configuration not stated),-12%,.,0.45µM*,?,?,?
CCC[C@@H]1C[C@@]1(CCC)C(NC(=O)c1ccccc1)c1cccc(Cl)c1 (some centres not stated),.,-15%,.,.,.,.
c1ccc(CCNc2ncnc3c2cnn3-c2ccccc2)cc1,6.7µM*,11µM*,3.2µM*,?,?,1.6µM*
COc1cc(CNn2cnnc2)ccc1OCC(=O)NC1CCCCC1,-1%,-29%,1%,11%,5%,-28%
